5 compounds from PubChem BioAssay can be followed below.

The source made the active and inactive calls.

Assay [1] can be described thus: binders of probe aFSTL3 on microarray, primary screen, stem cell growth factor project, biochemical, small-molecule microarray, fluorescence 635/667 (AID 1064).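 Further: measures binding of the biotinylated anti-FSTL3 antibody to printed compounds.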 Conditions: higher = more signal.
The nature of assay [2]: binders from COS7 lysate, DM2A8 probe, primary screen, torsin A project, cell lysate, small-molecule microarray, fluorescence 635/667 (AID 1065). Conditions: higher = more signal, COS7 lysate expressing mutant human TOR1A.
The nature of assay [3]: binders of probe aFGF2 on microarray, primary screen, stem cell growth factor project, biochemical, small-molecule microarray, fluorescence 635/667 (AID 1067).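 Further: measures binding of biotinylated aFGF2 protein to printed compounds on slides; z-score merges feature fluorescence and signal-to-noise across triplicate slides.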 Conditions: higher = more signal.
Assay [4] can be described thus: binders of probe aFGF10 on microarray, primary screen, stem cell growth factor project, biochemical, small-molecule microarray, fluorescence 635/667 (AID 1071).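 Further: score merges 667 nm spot intensity and signal to noise from triplicate slides.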 The settings on record: higher = more signal.
Assay [5] deals with Neurogenic locus notch homolog protein 2 (Homo sapiens) (UniProt Q04721). As to the kind of experiment: Notch2 binders on small-molecule microarrays, primary screen, biochemical, small-molecule microarray, 635 nm fluorescence, stem cell growth factors (AID 1073). The settings on record: Notch2 binding, higher = more signal.
For assay [6], the target named is Pro-neuregulin-1, membrane-bound isoform (Homo sapiens) (UniProt Q02297). As to the kind of experiment: NRG1 binders on small-molecule microarrays, primary screen, psychiatric disease protein project, biochemical, small-molecule microarray, fluorescence 635/667 (AID 1075).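 Further: score combines 667 nm spot fluorescence with signal to noise.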 Conditions: NRG1 binding, 635 nm fluorescence, higher = more signal.
Assay [7] concerns Neuregulin-1 EGF-like domain. As to the kind of experiment: binders of neuregulin-1 EGF-like domain, primary screen, biochemical, small-molecule microarray, 635 nm fluorescence (AID 1081).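 Further: binding of the protein to compounds printed on small-molecule microarray slides.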 The settings on record: small-molecule microarray binding, higher = more signal.
The nature of assay [8]: FRG1 promoter luciferase signal modulators, primary screen, FRG1 inhibition for FSHD, cell-based, C2C12 myotubes, firefly/Renilla luciferase, luminescence (AID 1084). The settings on record: higher = more signal, called active from +8 up or from −8 down.
A short description of assay [9]: binders of probe aFST on microarray, primary screen, stem cell growth factor project, biochemical, small-molecule microarray, fluorescence 635/667 (AID 1086).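 Further: score merges 667 nm fluorescence with signal-to-noise of each printed compound spot.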 Conditions: higher = more signal.
Assay [10] is described as follows: binders of probe aHhip on microarray, primary screen, stem cell growth factor project, biochemical, small-molecule microarray, fluorescence 635/667 (AID 1087).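 Further: score merges spot fluorescence at 667nm with spot signal to noise ratio.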 Conditions: higher = more signal.
Assay [11] has as its system PRMT1 (protein arginine N-methyltransferase 1). As to the kind of experiment: PRMT1 binders on small-molecule microarrays, primary screen, biochemical, small-molecule microarray, 635 nm fluorescence (AID 1088).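 Further: binding of Prmt1 protein to compounds spotted on small-molecule microarray slides.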 Conditions: small-molecule microarray binding, higher = more signal.
Assay [12] is described as follows: yeast growth modulation, basal conditions, primary screen, YJM789 clinical isolate, OD600, 24 h (AID 1089).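 Further: growth of clinical yeast isolate S. cerevisiae YJM 789 seeded 1000 cells per well; test concentration not given here.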 Conditions: S. cerevisiae YJM789 growth, higher = more signal, called active from +8 up or from −8 down.
Assay [13] can be described thus: fission yeast growth modulation, primary screen, strain 972, OD600, 24 h, no modulator (AID 1090).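 Further: basal condition with compound alone and no growth modifier present; test concentration not given here.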 Conditions: S. pombe 972 growth, higher = more signal, called active from +8 up or from −8 down.
Assay [14] in a line: S. cerevisiae growth modulation with rapamycin, primary screen, strain BY4716, OD600, 96 h (AID 1091). Further: test concentration not given here. Conditions: higher = more signal, called active from +8 up or from −8 down.
The target of assay [15] is Torsin-1A-interacting protein 2 (Homo sapiens) (UniProt Q8NFQ8). As to the kind of experiment: LULL1 binders on small-molecule microarray, primary screen, cell lysate, human LULL1 lysate, 635/667 nm fluorescence (AID 1092).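 Further: probe is lysate of COS7 cells overexpressing human LULL1; score merges per-feature 667 nm fluorescence with signal-to-noise.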 The settings on record: hLULL1 lysate binding, 635 nm fluorescence, higher = more signal.
A short description of assay [16]: E. coli growth modulation, two-sided OD650, primary screen, E. coli filamentation project, strain DRC41, 24 h (AID 1093).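 Further: MC1000 strain lacking acrAB efflux and sulA so SOS filamentation is blocked; test concentration not given here.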 The settings on record: OD650, 24 h, higher = more signal, called active from +8 up or from −8 down.
Assay [17] in a line: small-molecule microarray binders of probe aLefty2, primary screen, biochemical, biotinylated probe, 635/667 nm fluorescence (AID 1094).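 Further: score merges spot fluorescence near 667 nm with spot signal-to-noise ratio.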 Conditions: higher = more signal.
For assay [18], the system named is Noggin (protein binding on small-molecule microarray). As to the kind of experiment: Noggin binders on small-molecule microarray, primary screen, biochemical, 635/667 nm fluorescence (AID 1095).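 Further: score merges 667 nm feature fluorescence with signal to noise over triplicate slides.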 Conditions: 635 nm fluorescence, higher = more signal.
Assay [19] has as its target Neurogenic locus notch homolog protein 3 (Homo sapiens) (UniProt Q9UM47). Description: NOTCH3 binders on small-molecule microarray, primary screen, biochemical, 635/667 nm fluorescence (AID 1096). Conditions: NOTCH3 binding, 635 nm fluorescence, higher = more signal.
A short description of assay [20]: small-molecule microarray binders of probe aEGFR, primary screen, biochemical, biotinylated probe, 635/667 nm fluorescence (AID 1097).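 Further: probe is a biotinylated anti-EGFR antibody binding compounds printed on slides; score combines fluorescence near 667 nm and signal to noise of each spot.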 Conditions: higher = more signal.

Neurogenic locus notch homolog protein 2 (Homo sapiens), sequence (Q04721 whole entry, looked up, canonical isoform): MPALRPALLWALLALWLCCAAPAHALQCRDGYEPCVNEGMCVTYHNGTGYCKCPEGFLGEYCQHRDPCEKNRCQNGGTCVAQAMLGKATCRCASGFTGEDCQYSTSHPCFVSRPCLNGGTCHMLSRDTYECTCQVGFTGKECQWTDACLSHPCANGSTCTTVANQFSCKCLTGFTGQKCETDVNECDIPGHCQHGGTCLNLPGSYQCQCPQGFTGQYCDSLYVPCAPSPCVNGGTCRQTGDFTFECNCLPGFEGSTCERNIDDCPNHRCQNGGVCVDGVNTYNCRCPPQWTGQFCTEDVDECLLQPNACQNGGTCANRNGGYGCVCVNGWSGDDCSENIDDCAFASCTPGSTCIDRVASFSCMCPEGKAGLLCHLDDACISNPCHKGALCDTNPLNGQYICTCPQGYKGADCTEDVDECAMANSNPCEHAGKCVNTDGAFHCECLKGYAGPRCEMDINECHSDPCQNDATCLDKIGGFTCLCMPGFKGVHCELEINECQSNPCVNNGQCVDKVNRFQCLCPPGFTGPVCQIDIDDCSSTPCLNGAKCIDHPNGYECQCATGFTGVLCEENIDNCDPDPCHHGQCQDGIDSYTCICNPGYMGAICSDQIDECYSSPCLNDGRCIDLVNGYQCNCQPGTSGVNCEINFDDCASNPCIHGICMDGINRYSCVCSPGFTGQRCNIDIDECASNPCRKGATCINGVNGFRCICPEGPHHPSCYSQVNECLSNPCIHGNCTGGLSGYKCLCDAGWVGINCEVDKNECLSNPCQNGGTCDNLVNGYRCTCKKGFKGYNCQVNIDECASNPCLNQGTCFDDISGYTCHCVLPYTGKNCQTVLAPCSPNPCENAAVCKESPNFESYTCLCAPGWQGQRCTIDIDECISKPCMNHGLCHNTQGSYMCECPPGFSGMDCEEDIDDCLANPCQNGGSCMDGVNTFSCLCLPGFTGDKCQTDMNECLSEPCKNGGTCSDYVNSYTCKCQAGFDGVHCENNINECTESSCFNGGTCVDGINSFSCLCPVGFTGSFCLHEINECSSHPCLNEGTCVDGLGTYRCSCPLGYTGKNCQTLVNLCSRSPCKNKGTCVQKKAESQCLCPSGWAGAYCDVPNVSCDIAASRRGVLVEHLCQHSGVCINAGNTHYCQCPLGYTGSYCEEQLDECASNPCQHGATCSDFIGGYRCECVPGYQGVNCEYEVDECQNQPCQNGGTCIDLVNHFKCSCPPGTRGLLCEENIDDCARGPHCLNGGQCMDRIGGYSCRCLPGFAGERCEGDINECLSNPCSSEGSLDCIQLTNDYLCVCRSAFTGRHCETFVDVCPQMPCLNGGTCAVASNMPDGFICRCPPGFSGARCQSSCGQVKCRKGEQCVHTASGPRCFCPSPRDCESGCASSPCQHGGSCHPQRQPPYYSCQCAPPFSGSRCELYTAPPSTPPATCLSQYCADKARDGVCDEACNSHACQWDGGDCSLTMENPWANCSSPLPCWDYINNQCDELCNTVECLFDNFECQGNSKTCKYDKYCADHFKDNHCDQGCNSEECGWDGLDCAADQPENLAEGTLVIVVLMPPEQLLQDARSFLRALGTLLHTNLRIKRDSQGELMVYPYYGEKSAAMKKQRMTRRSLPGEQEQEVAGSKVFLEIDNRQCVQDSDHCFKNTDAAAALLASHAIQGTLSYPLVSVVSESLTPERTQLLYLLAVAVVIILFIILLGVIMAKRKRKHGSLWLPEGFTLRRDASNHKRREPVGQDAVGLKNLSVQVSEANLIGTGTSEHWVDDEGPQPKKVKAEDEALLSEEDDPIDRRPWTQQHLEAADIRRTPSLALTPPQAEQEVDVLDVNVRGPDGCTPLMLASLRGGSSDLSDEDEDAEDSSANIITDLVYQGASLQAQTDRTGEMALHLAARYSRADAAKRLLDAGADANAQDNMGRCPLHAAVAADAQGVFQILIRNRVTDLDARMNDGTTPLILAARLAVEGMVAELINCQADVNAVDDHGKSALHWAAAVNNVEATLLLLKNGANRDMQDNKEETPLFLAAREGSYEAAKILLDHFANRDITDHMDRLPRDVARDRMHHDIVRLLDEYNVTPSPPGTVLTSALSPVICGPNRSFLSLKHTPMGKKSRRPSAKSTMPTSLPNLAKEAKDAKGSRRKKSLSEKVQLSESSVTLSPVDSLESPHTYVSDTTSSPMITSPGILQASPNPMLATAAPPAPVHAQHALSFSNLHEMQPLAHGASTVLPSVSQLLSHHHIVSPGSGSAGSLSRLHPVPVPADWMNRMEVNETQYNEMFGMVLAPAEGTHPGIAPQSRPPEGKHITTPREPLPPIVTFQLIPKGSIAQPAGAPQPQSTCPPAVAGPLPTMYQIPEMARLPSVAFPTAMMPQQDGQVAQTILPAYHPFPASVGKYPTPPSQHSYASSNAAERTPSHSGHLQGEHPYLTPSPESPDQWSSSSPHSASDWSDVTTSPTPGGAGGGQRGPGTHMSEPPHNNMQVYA
Pro-neuregulin-1, membrane-bound isoform (Homo sapiens), sequence (Q02297 whole entry, looked up, the tested form may be a part, canonical isoform): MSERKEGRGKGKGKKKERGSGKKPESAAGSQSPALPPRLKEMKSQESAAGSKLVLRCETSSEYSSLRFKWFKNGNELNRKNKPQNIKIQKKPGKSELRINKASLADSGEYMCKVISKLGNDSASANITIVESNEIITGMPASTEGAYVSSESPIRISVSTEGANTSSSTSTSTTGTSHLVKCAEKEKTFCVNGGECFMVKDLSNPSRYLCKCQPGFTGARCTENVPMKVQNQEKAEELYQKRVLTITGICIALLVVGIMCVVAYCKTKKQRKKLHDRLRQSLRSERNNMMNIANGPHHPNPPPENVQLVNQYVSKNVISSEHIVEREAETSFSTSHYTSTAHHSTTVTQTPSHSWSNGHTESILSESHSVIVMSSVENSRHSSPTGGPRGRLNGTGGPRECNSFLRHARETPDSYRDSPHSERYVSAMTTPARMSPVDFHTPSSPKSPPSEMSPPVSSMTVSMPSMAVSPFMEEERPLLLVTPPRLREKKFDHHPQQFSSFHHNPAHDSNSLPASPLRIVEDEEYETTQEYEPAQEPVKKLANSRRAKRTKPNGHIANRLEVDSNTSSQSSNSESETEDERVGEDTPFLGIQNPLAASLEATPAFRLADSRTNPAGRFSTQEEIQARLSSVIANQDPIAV
Torsin-1A-interacting protein 2 (Homo sapiens), sequence (Q8NFQ8 whole entry, looked up): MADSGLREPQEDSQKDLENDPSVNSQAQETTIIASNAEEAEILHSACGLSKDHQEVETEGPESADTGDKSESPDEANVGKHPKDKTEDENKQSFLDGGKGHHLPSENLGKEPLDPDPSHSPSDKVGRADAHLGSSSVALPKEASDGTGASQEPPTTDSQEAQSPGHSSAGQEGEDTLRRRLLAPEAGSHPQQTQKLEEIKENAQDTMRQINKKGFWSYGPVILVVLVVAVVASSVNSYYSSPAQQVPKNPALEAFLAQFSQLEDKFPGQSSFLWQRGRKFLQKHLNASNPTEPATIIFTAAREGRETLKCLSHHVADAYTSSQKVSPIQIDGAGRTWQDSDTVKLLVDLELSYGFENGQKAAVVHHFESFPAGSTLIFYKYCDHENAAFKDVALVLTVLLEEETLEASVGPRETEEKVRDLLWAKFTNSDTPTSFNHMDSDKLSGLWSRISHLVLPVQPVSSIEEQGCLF

As to `O=C1C2C=CC(C(O)c3cccc4ccccc34)N(n3cnnc3)C2C(=O)N1Cc1ccccc1` (stereo not given), the composite z-score in [1] is 1.45; in [2], 0.0748; in assay [3] it was 0.737; in assay [4], 0.774; in assay [5], 0.309; in assay [6], 0.704. The composite z-score is 0.821 in assay [7]; 1.8 in assay [9]; 0.506 in assay [10]; -0.117 in [11]; 0.846 in [15]; 0.93 in assay [17]. Moreover, the composite z-score in assay [18] was 0.56; in assay [19], 0.467; in assay [20], 0.804. For the same compound, the z-score in assay [8] was -0.259 (inactive); in assay [12], -26.6 (active); in assay [13], -16.1 (active); in assay [14], -0.0039 (inactive); in [16], -1.18 (inactive).

In the case of `C=CCN1C(=O)[C@]2(Cc3ccccc31)N=C(c1ccc(OCCCO)cc1)O[C@@H]2c1ccccc1`, the composite z-score in assay [1] was 0.5; in assay [2], 0.152; in [3] it was -0.062; in assay [4], 0.439; in [5] it was 1.6; in [6] it was 0.904. The composite z-score amounted to 1.2 in assay [7]; 0.961 in assay [9]; 0.0854 in assay [10]; 1.33 in [11]; 2.76 in assay [15]; 0.235 in [17]. Besides, the composite z-score in assay [18] was found to be 0.555; in assay [19] it was 0.923; in assay [20] it was 0.0786. Moreover, the z-score in assay [8] is -2.5 (inactive); in [12] it was -2.2 (inactive); in assay [13], -4.05 (inactive); in [14], 0.259 (inactive); in assay [16], -2.56 (inactive).

For `O=[N+]([O-])c1ccc(C[n+]2ccc(CCCO)cc2)o1`, the composite z-score in assay [1] worked out at 0.138; in assay [2], 0.218; in [3], 0.0609; in [4], 0.758; in [5] it was 1.53; in assay [6], 0.856. The composite z-score turned out to be 1.29 in assay [7]; 0.181 in assay [9]; 0.251 in assay [10]; 0.464 in assay [11]; 2.46 in assay [15]; 0.24 in assay [17]. The composite z-score in assay [18] was found to be 1.73; in assay [19] it was 1.07; in assay [20], 0.296. Moreover, the z-score in assay [8] is 0.472 (inactive); in assay [12], 0.593 (inactive); in assay [13] it was -12.9 (active); in assay [14] it was -0.302 (inactive); in [16], -2.76 (inactive).

For the compound `O=C(NCC(O)CO)[C@]1(CCS(=O)(=O)c2ccccc2)N=C(c2ccc(OCCCO)cc2)O[C@@H]1c1ccccc1` (stereo not given in full), the composite z-score in [1] is 0.871; in assay [2] it was 1.87; in assay [3], -0.0064; in [4], -0.299; in assay [5] it was 0.158; in [6], 2.3. The composite z-score in assay [7] is 1.3; in [9], 1.08; in [10] it was -0.288; in [11], -0.214; in assay [15], 3.67; in assay [17] it was -0.0949. Besides, the composite z-score was -0.203 in assay [18], -0.256 in assay [19] and -0.0913 in assay [20]. Moreover, the z-score is 0.47 (inactive) in assay [8]; -0.59 (inactive) in [12]; -0.149 (inactive) in [13]; -0.92 (inactive) in [14]; 0.169 (inactive) in assay [16].

Turning to `CCCCCN1CC=CC23O[C@@H]4C=CCCOC(=O)C4[C@H]2C(=O)N(CCCO)[C@@H]3C1=O` (stereo not given in full), the composite z-score in [1] is 0.0241; in assay [2], -0.615; in [3], -0.186; in assay [4], 0.0149; in [5] it was -0.755; in [6], -0.454. In addition, the composite z-score in [7] is 0.266; in assay [9], -0.108; in assay [10] it was -0.236; in assay [11] it was 0.229; in [15], -0.651; in assay [17] it was -0.257. Further, the results for the composite z-score in assay [18], in assay [19] and in assay [20] were -0.272, 0.0424 and -0.223, respectively. Moreover, the z-score is -0.482 (inactive) in [8]; 0.0103 (inactive) in assay [12]; -1.3 (inactive) in assay [13]; -0.506 (inactive) in assay [14]; 2.22 (inactive) in [16].
